# High-throughput results: PubChem BioAssay, Broad Institute
# Only a selection was taken, and hits are over-represented in it overall.
# Tg IFNy HTS: T. gondii growth inhibition with IFN-gamma, primary screen, cell-based | Toxoplasma gondii growth in IFN-gamma-treated host cells; active compounds read low | activity change, negative = inhibition, % (concentration not given with the values) | hit rate 3.8% among 69,000; in the data active = activity change below about -70%, passing the limit was not always enough;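 also: host cells are HeLa cells infected with Toxoplasma gondii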
# A number is an active result; 0 = inactive; ! = not active in a repeat.
SMILES,Tg IFNy HTS
COc1ccc2[nH]cc(CCNC(=O)c3c(-c4cccnc4)noc3C)c2c1,0
O=C(C[C@H]1NCCC[C@@H]1O)Cn1cnc2cc(Br)c(Cl)cc2c1=O,-80
COc1cccc(-c2cc(C(=O)Nc3cnn(Cc4cccc(F)c4)c3)on2)c1,-96
CCOc1ccc(-n2cnnc2)cc1-n1cccc1,-74
C[C@H](CO)N1C[C@H](C)[C@H](CN(C)C(=O)c2cc(-c3ccccc3)on2)OCc2cnnn2CCCC1=O,-75.6
CCNC(=S)N1CCN(c2cccc(C)c2C)CC1,0
COc1cc(C(=O)O)c(-n2cnnn2)cc1OC,0
COc1ccc(-c2ccc(C(=O)N3CCCC(c4ccccc4)CC3)cn2)cn1 (stereo not drawn),0
Cc1cc2sc(NC(=O)c3cccc(Cn4cncn4)c3)nc2cc1Cl,0
Cc1cc2ncc(C(=O)NC(CCN3CCCCC3)c3ccccc3)c(N)n2n1 (stereo not drawn),0
COc1ccc2oc(C(=O)Nc3ccc(CN4C(=O)NC(C)(C)C4=O)cc3)cc2c1,0
O=C(NCc1csc(N2CCOCC2)n1)c1cccc2ccnn12,0
CN1CC2(CCN(C(=O)c3[nH]cnc3-c3ccccc3)C2)OC1=O (stereo not drawn),0
CCc1nc(Cn2ccnc2-c2nc3c(s2)CCCC3)no1,0
O=C1C(=O)N2C(=C1C(=O)N1CCCCCC1)c1ccccc1CC21CCCC1,0
Fc1cccnc1N1CCOCC2(CCCN(Cc3ccncc3)C2)C1 (stereo not drawn),0
Cc1csc(CN2C[C@H]3CCCO[C@H]3[C@H](N3CCCC3)C2)n1,0
Cc1cc(CC(C)CC(C)(C)C)n(O)c(=O)c1 (stereo not drawn),0
O=C(Cc1ccc(Cl)cc1)NCCc1csc(-c2cccc(F)c2)n1,0
COc1ccc(-c2ccnc(SCC(=O)Nc3ccccc3)n2)cc1,0
CN(CCOc1ccc(CC(Nc2ccccc2C(=O)c2ccccc2)C(=O)O)cc1)c1ccccn1 (stereo not drawn),0
NC(=O)C1(N2CCOCC2)CCN(c2nnc(N3CCCCC3)c3ccccc23)CC1,0
Cc1c(CN2CCCC(O)(CO)CC2)[nH]c2ccc(F)cc12 (stereo not drawn),0
CCCN1C(=O)CCc2cc(NC(=O)c3ccn(CC)n3)ccc21,0
c1ccc(-c2cc3c(N4CCc5ccccc54)ncnc3s2)cc1,0
SMILES,Tg IFNy HTS
COc1ccc(S(=O)(=O)Nc2ccc3c(c2)C(=O)N([C@H](C)CO)C[C@H](C)[C@H](CN(C)S(=O)(=O)c2ccc(Cl)cc2)OCCCC[C@H](C)O3)cc1,-82.0
C[C@H]1CN([C@@H](C)CO)S(=O)(=O)c2ccc(C#CCC3CCCC3)cc2O[C@H]1CN(C)C(=O)c1cnccn1,-91
Cc1ccc(-c2coc(-c3ccc(NC(=O)c4ccc(F)cc4)cc3)n2)cc1,0
Cc1nn(Cc2nc(-c3ccc(NC(=O)c4ccc(F)cc4F)cc3)oc2C)c(C)c1C,-100.6
Cc1onc(-c2c(Cl)cccc2Cl)c1-c1nc2cccc(F)c2c(=O)o1,0
O=C(COc1ccc(Cl)cc1)Nc1ccc(Cl)cn1,0
CC(=O)NC(Cc1c[nH]c2ccccc12)C(=O)OCc1cc(C(F)(F)F)cc(C(F)(F)F)c1 (stereo not drawn),0
Cc1ccccc1CSCC(=O)Nc1c[nH]c(=O)[nH]c1=O,0
CSc1cccc(NC(=O)CN2C(=O)CCc3cc(S(=O)(=O)N4CCCC4)ccc32)c1,0
COc1ccc2c(c1)c(C1=C(c3c[nH]c4ccccc34)C(=O)NC1=O)cn2CCCN(C)C,0
FC(F)(F)c1ccc(-c2nnc(-c3ccc4nccnc4c3)o2)cc1,0
Cc1cc(C)n(Cc2nc(-c3ccc(NC(=O)c4ccc(N(C)C)cc4)cc3)oc2C)n1,0
COc1ccccc1-c1nc(Cn2nnc(C(=O)Nc3ccc(C)c(F)c3)c2C)c(C)o1,0
CNc1nc(-c2ccc(F)cc2)cs1,0
Cc1cc(-c2ccnc3c2ccn3C)c(=O)[nH]c1C,0
O=C1CCCc2c1c1ccccc1n2Cc1ccccc1,0
Cc1cc(NC(=O)Cn2c(C)nc3sc(C)c(C)c3c2=O)n(Cc2ccncc2)n1,0
CCc1ccccc1S(=O)(=O)N1CCc2nc(-c3ccccc3)sc2C1,0
CCN1C(=O)N(Cc2cccc(OC)c2)C(=O)C12CCN(CC(c1ccccc1)c1ccccc1)CC2,0
COc1ccc(CNCC2Cn3nnc(-c4cnn(C)c4)c3CO2)cc1 (stereo not drawn),0
COc1cc(NC(=O)Cn2c(=O)cc(C(=O)N3CCCCC3)c3ccccc32)cc(OC)c1,0
Cc1ccc(C)c(CNC(=O)c2nc(N3CCOCC3)c3ccccc3n2)c1,-87.3
O=C(Nc1ccc2c(c1)CN(Cc1ccccc1)C2)c1cnc(N2CCOCC2)nc1,-96
Cc1ccc(CC(=O)NC(Cc2cc(=O)[nH]c(C(C)C)n2)c2ccc(F)cc2)cc1 (stereo not drawn),0
Cc1ccc(S(=O)(=O)c2ncsc2SCc2ccc(Cl)cc2Cl)cc1,-94
SMILES,Tg IFNy HTS
CN(Cc1ccoc1)c1ccc(-c2nccn2C)nn1,0
CC(=O)N1CCS(=O)(=O)[C@H]2CCN(S(=O)(=O)Cc3ccccc3)CC[C@@H]21,0
Cc1nc(-c2cccc(-c3noc(C(=O)NCCCN4CCC(C)CC4)n3)c2)cs1,0
c1cc(-c2nccn2CCCn2ccnc2)ccn1,0
NCCc1cccc(-c2cc(NCCO)nc3[nH]ccc23)c1,0
Cc1nc(CN(C)C(=O)c2cc(C)sc2NC(=O)C(C)(C)C)no1,0
CCOc1ncccc1C(=O)N1CCS(=O)(=O)CC1,0
COc1ccccc1-c1cc(CNC(=O)c2cnn3c2CCCC3)on1,0
Cc1ccc(Cl)cc1N(CC(=O)Nc1c(F)cccc1F)S(C)(=O)=O,-76
CCn1c(C2CCN(S(=O)(=O)c3cn(C)c(C)n3)CC2)nn(C)c1=O,0
COc1ccc(-c2nc(C)c(CCNS(=O)(=O)c3ccc(-c4ccccc4)cc3)s2)cc1OC,-118
Cc1ccc2nc(N3CCC(C(=O)NCCc4cccc(F)c4)CC3)nc(C)c2c1,0
CN1C(=O)CC(c2ccncc2)C12CCN(Cc1nccs1)CC2 (stereo not drawn),0
Cc1ccc2c(c1)NC1(CCN(S(=O)(=O)c3ccc(C)c(C)c3)CC1)c1cccn1-2,0
O=c1[nH]c2ccccc2c2oc(-c3ccccc3)nc12,0
CCOc1cc(CCC(=O)N2CCc3[nH]c4c(Cl)cccc4c3C2)on1,0
Cn1nc(CC2CCN(C(=O)C3C=CCN3)CC2)n(-c2ccccc2)c1=O (stereo not drawn),0
CC(C)(C)c1nnc(NC(=O)CN2CCN(S(=O)(=O)N3CCCC3)CC2)s1,0
O=C(NCc1ccco1)c1ccc(S(=O)(=O)NCc2cccnc2)cc1,0
CSc1nc(-c2ccc(Cl)cc2)nc(N)c1-c1ccccc1,0
Nc1nc2ccc(CCC(=O)O)cc2s1,0
CCOC(=O)c1nc(N2CCN(Cc3ccccc3)CC2)c2ccccc2n1,0
FC(F)(F)c1ccc(-c2nnc(COc3ccccc3Cl)o2)cc1,0
O=C(COc1ccccc1)N1CCC2(CC1)Nc1cc(F)ccc1-n1cccc12,0
CC(C)c1nn(-c2ccccc2)c2c1C(c1ccoc1)CC(=O)N2 (stereo not drawn),0
SMILES,Tg IFNy HTS
CCn1ncc(C(=O)NCCN2N=C(c3ccccc3)CCC2=O)c1C,0
C[C@@H]1CN([C@H](C)CO)C(=O)c2cc(NS(=O)(=O)c3cn(C)cn3)ccc2O[C@H]1CN(C)C(=O)Nc1cccc2ccccc12,0
O=C(Nc1ccc2c(c1)CN(Cc1ccccc1)C2)c1nc2ncccn2n1,-77
Cc1cccc(N2CCN(C(=O)c3cncc(N(C)S(=O)(=O)c4ccccc4)c3)CC2C)c1 (stereo not drawn),0
COc1ccc(-n2nc3ccc(NC(=S)NC(=O)c4cccs4)cc3n2)cc1,0
C(=C\c1cccc(N2CCNCC2)n1)/c1ccccc1,-78
